# Inconclusive results are not listed. The source made the active and inactive calls. Rule for the calls, unless noted: active = hit-call score of the fitted dose curve at least 0.9, where 1 is the maximum; inactive = score below 0.9.
# Key:
# [1] = read-out: Pyruvate Dehydrogenase Kinase 4 (PDK4), PDK4 (gene 5166); assay: LTEA_HepaRG_PDK4: Life Technologies and Expression Analysis (LTEA) Assay for Pyruvate Dehydrogenase Kinase 4 (PDK4) using HepaRG (AID 2283525); details: mRNA level, 48 h; actives raise or lower the signal
# Outline: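 In this multiplexed human HepaRG expression assay, cells are treated 48 h with test chemicals across an eight-point range starting at 100 uM. PDK4 mRNA changes, normalized to ACTB/GAPDH/POLR2A, are fitted in both directions relative to vehicle.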
# [2] = read-out: NAD(P)H dehydrogenase [quinone] 1 (NQO1), NQO1 (gene 1728); assay: LTEA_HepaRG_NQO1: Life Technologies and Expression Analysis (LTEA) Assay for NAD(P)H dehydrogenase [quinone] 1 (NQO1) using HepaRG (AID 2283526); details: mRNA level, 48 h; actives raise or lower the signal
# Outline: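 Differentiated human HepaRG cells in serum-free induction medium, dosed in duplicate for 48 h at 8 half-log concentrations up to 100 uM in 0.5% DMSO. NQO1 mRNA by qRT-PCR normalized to ACTB, GAPDH, POLR2A; bidirectional fit versus DMSO baseline.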
# [3] = read-out: Nuclear factor erythroid 2-related factor 2 (Homo sapiens) (UniProt Q16236); assay: LTEA_HepaRG_NFE2L2: Life Technologies and Expression Analysis (LTEA) Assay for Nuclear factor erythroid 2-related factor 2 (NFE2L2) Transcription Factor using HepaRG (AID 2283527); details: mRNA level, 48 h; actives raise or lower the signal;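 for outcome: TaqMan qRT-PCR transcript level normalised to ACTB GAPDH and POLR2A housekeeping genes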
# Outline: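 Transcript level of NFE2L2 is the read-out, measured by microfluidic TaqMan qRT-PCR and normalized to three housekeeping genes. Human HepaRG cultures received test chemical for 48 h at up to 100 uM in half-log steps. Gain or loss of signal is fitted relative to 0.5% DMSO.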
# [4] = read-out: succinate dehydrogenase complex iron sulfur subunit B (SDHB), SDHB (gene 6390); assay: LTEA_HepaRG_SDHB: Life Technologies and Expression Analysis (LTEA) Assay for succinate dehydrogenase complex iron sulfur subunit B (SDHB) using HepaRG (AID 2283528); details: mRNA level, 48 h; actives raise or lower the signal
# Outline: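 HepaRG cells (~100,000/well, plated 48 h) exposed in duplicate for 48 h in serum-free induction medium to 8-point half-log series from 100 uM in 0.5% DMSO; mRNA by qRT-PCR normalised to ACTB, GAPDH, POLR2A; bidirectional fit versus DMSO.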
# [5] = read-out: Signal transducer and activator of transcription 3 (Homo sapiens) (UniProt P40763); assay: LTEA_HepaRG_STAT3: Life Technologies and Expression Analysis (LTEA) Assay for Signal transducer and activator of transcription (STAT3) using HepaRG (AID 2283529); details: mRNA level, 48 h; actives raise or lower the signal
# Outline: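 Read-out is STAT3 mRNA level by qRT-PCR, normalized to three housekeeping genes, in human HepaRG liver cells treated for 48 h. Concentrations ran from 100 uM downward in half-log steps; curves were fitted for gain or loss relative to 0.5% DMSO.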
# [6] = read-out: solute carrier (SLCO1B1), SLCO1B1 (gene 10599); assay: LTEA_HepaRG_SLCO1B1: Life Technologies and Expression Analysis (LTEA) Assay for solute carrier (SLCO1B1) using HepaRG (AID 2283530); details: mRNA level, 48 h; actives raise or lower the signal
# Outline: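 Differentiated human HepaRG cells, plated 48 h, switched to serum-free induction medium and exposed in duplicate for 48 h to 8 half-log concentrations (top 100 uM) in 0.5% DMSO. SLCO1B1 mRNA by TaqMan qRT-PCR, normalized to ACTB/GAPDH/POLR2A.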
# [7] = read-out: sulfotransferase 2A1 (SULT2A1), SULT2A1 (gene 6822); assay: LTEA_HepaRG_SULT2A1: Life Technologies and Expression Analysis (LTEA) Assay for sulfotransferase 2A1 (SULT2A1) using HepaRG (AID 2283531); details: mRNA level, 48 h; actives raise or lower the signal
# Outline: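 Differentiated human HepaRG cells in serum-free induction medium were exposed for 48 h to eight half-log concentrations (top 100 uM, 0.5% DMSO). SULT2A1 mRNA was measured by qRT-PCR, normalized to ACTB, GAPDH and POLR2A, and fitted bidirectionally against DMSO.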
# [8] = read-out: Transforming Growth Factor (TGFA), TGFA (gene 7039); assay: LTEA_HepaRG_TGFA: Life Technologies and Expression Analysis (LTEA) Assay for Transforming Growth Factor (TGFA) using HepaRG (AID 2283532); details: mRNA level, 48 h; actives raise or lower the signal
# Outline: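 HepaRG (human liver line), 48 h exposure, 8 conc. half-log down from 100 uM, 0.5% DMSO vehicle, duplicates; serum-free induction medium. TGFA mRNA by TaqMan qRT-PCR, ACTB/GAPDH/POLR2A normalization; gain/loss fit vs DMSO.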
# [9] = read-out: Transforming Growth Factor (TGFB1), TGFB1 (gene 7040); assay: LTEA_HepaRG_TGFB1: Life Technologies and Expression Analysis (LTEA) Assay for Transforming Growth Factor (TGFB1) Transporter using HepaRG (AID 2283533); details: mRNA level, 48 h; actives raise or lower the signal
# Outline: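 Differentiated human HepaRG cells in serum-free induction medium were exposed in duplicate for 48 h to eight concentrations (top 100 uM, half-log steps, 0.5% DMSO). TGFB1 mRNA was quantified by qRT-PCR, normalized to ACTB, GAPDH, POLR2A, and fitted bidirectionally against DMSO.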
# [10] = read-out: TIMP1, TIMP1 (gene 7076); assay: LTEA_HepaRG_TIMP1: Life Technologies and Expression Analysis (LTEA) Assay for TIMP1 using HepaRG (AID 2283534); details: mRNA level, 48 h; actives raise or lower the signal;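 note: TaqMan qRT-PCR signal normalized to ACTB GAPDH and POLR2A housekeeping genes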
# Outline: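 Differentiated human HepaRG cells in serum-free induction medium were exposed 48 h to chemicals (8 half-log concentrations, top 100 uM, 0.5% DMSO). TIMP1 mRNA was quantified by TaqMan qRT-PCR, normalized to ACTB/GAPDH/POLR2A; bidirectional fit versus DMSO.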
# [11] = read-out: Tumor necrosis factor receptor 1 (TNFRSF1A), TNFRSF1A (gene 7132); assay: LTEA_HepaRG_TNFRSF1A: Life Technologies and Expression Analysis (LTEA) Assay for Tumor necrosis factor receptor 1 (TNFRSF1A) using HepaRG (AID 2283535); details: mRNA level, 48 h; actives raise or lower the signal
# Outline: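 Differentiated human HepaRG cells were exposed in duplicate for 48 h in serum-free induction medium to eight concentrations (top 100 uM, half-log steps, 0.5% DMSO). TNFRSF1A mRNA was quantified by qRT-PCR, normalized to ACTB, GAPDH and POLR2A, then fitted bidirectionally against DMSO.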
# [12] = read-out: Thyroid Hormone Responsive (THRSP), THRSP (gene 7069); assay: LTEA_HepaRG_THRSP: Life Technologies and Expression Analysis (LTEA) Assay for Thyroid Hormone Responsive (THRSP) using HepaRG (AID 2283536); details: mRNA level, 48 h; actives raise or lower the signal
# Outline: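 mRNA induction or loss relative to 0.5% DMSO vehicle was fitted bidirectionally across an eight-point curve whose highest exposure was 100 uM. Human HepaRG liver cells received chemicals in duplicate over 48 h before RNA extraction.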
# [13] = read-out: UDP glucuronosyltransferase (UGT1A1), UGT1A1 (gene 54658); assay: LTEA_HepaRG_UGT1A1: Life Technologies and Expression Analysis (LTEA) Assay for UDP glucuronosyltransferase (UGT1A1) using HepaRG (AID 2283538); details: mRNA level, 48 h; actives raise or lower the signal
# Outline: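 HepaRG cells, 0.5% DMSO vehicle, 48 h exposure in serum-free induction medium to 8-point half-log series topping at 100 uM, in duplicate. UGT1A1 mRNA by Fluidigm qRT-PCR, normalized to ACTB/GAPDH/POLR2A; bidirectional fit versus DMSO.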
# [14] = read-out: UDP glucuronosyltransferase (UGT1A6), UGT1A6 (gene 54578); assay: LTEA_HepaRG_UGT1A6: Life Technologies and Expression Analysis (LTEA) Assay for UDP glucuronosyltransferase (UGT1A6) using HepaRG (AID 2283539); details: mRNA level, 48 h; actives raise or lower the signal
# Outline: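 Human HepaRG cells were dosed for 48 h in serum-free induction medium with 0.5% DMSO vehicle, eight-point half-log series from 100 uM, in duplicate. UGT1A6 mRNA was measured by qRT-PCR, normalized to ACTB, GAPDH, POLR2A, and fitted bidirectionally against DMSO.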
# [15] = read-out: X-box binding protein 1 (XBP1), XBP1 (gene 7494); assay: LTEA_HepaRG_XBP1: Life Technologies and Expression Analysis (LTEA) Assay for X-box binding protein 1 (XBP1) using HepaRG (AID 2283540); details: mRNA level, 48 h; actives raise or lower the signal
# Outline: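 Differentiated human HepaRG cells in serum-free induction medium were exposed in duplicate for 48 h to eight half-log concentrations up to 100 uM in 0.5% DMSO. XBP1 mRNA was quantified by qRT-PCR, normalised to ACTB, GAPDH and POLR2A, with bidirectional fitting against DMSO.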
# [16] = LTEA_HepaRG_LDH_cytotoxicity: Cytotoxicity Assessment in the Life Technologies and Expression Analysis (LTEA) Assay (AID 2283563; active = hit-call score of the fitted dose curve at least 0.9, where 1 is the maximum)
# Outline: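 Differentiated human HepaRG cells, plated 48 h beforehand, were switched to serum-free induction medium and exposed for 48 h to eight half-log concentrations (top 100 uM) in 0.5% DMSO. LDH was measured in spent medium; activity was fitted relative to DMSO vehicle.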
# [17] = read-out: Cellular tumor antigen p53 (Homo sapiens) (UniProt P04637); assay: LTEA_HepaRG_TP53: Life Technologies and Expression Analysis (LTEA) Assay for Tumor Protein P53 (TP53) using HepaRG (AID 2283537); details: mRNA level, 48 h; actives raise or lower the signal
# Outline: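 Differentiated HepaRG cells in serum-free induction medium exposed 48 h in duplicate to 8 half-log concentrations, top 100 uM, 0.5% DMSO. TP53 mRNA by TaqMan qRT-PCR (Fluidigm), normalized to ACTB, GAPDH, POLR2A; fitted bidirectionally versus DMSO.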
# [18] = ATG_XTT_Cytotoxicity: Cytotoxicity Assessment in the Attagene TRANS-FACTORIAL HepG2 Assay (AID 2283584; active = hit-call score of the fitted dose curve at least 0.9, where 1 is the maximum)
# Outline: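 HepG2 human liver cells, transiently transfected with multiple GAL4-UAS reporter units, were dosed and read at 24 h by XTT as cell number. Loss of signal was fitted relative to DMSO negative control baseline.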
# [19] = TOX21_p53_BLA_p2_viability: Viability Assessment in the Tox21 HCT-116 p53 Agonism Beta-lactamase Assay, Phase 2 (AID 2283591; active = hit-call score of the fitted dose curve at least 0.9, where 1 is the maximum;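 note: compound exposure lasted 16 h at 37 °C; actives lower the ATP signal meaning cytotoxicity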)
# Outline: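 Cytotoxicity readout: CellTiter-Glo ATP luminescence, 30 min at room temperature, after the beta-lactamase read. Cells were HCT116 exposed 16 h at 37C to compounds pin-transferred at 217-fold dilution from DMSO stocks.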
# [20] = molecular target: Cellular tumor antigen p53 (Homo sapiens) (UniProt P04637); assay: TOX21_p53_BLA_p2_ratio: Tox21 HCT-116 p53 Agonism Beta-lactamase Assay, Ratio, Phase 2 (AID 2283592; active = hit-call score of the fitted dose curve at least 0.9, where 1 is the maximum)
# Outline: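 HCT116 cells carrying a p53-responsive beta-lactamase reporter were plated, incubated 5 h at 37C, then dosed with compounds in DMSO (217-fold dilution) for 16 h. CCF4-AM substrate was added for 2 h at room temperature; the 460/530 nm emission ratio gave gain-of-signal activity relative to DMSO.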
# Signal transducer and activator of transcription 3 (Homo sapiens), sequence (P40763 whole entry, looked up): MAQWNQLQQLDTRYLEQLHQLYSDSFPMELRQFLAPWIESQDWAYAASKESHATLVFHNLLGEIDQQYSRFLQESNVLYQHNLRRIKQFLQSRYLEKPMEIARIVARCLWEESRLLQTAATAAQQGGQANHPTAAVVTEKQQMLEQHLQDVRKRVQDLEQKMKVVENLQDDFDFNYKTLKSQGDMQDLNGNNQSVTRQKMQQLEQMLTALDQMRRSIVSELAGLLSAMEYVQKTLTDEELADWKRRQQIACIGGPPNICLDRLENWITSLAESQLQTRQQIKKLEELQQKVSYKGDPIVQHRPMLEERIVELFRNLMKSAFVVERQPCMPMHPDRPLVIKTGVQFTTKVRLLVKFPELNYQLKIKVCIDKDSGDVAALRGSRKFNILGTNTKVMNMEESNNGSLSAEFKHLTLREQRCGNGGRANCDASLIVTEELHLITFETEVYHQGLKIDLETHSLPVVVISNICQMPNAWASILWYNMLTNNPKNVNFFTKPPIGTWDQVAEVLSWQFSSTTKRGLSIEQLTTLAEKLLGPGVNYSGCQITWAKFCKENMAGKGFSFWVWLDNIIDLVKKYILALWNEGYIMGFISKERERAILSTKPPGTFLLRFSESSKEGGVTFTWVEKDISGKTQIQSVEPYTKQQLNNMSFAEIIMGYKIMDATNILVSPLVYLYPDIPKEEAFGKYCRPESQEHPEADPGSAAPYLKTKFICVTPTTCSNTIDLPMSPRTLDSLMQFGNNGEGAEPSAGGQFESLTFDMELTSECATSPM
# Cellular tumor antigen p53 (Homo sapiens), sequence (P04637 whole entry, looked up): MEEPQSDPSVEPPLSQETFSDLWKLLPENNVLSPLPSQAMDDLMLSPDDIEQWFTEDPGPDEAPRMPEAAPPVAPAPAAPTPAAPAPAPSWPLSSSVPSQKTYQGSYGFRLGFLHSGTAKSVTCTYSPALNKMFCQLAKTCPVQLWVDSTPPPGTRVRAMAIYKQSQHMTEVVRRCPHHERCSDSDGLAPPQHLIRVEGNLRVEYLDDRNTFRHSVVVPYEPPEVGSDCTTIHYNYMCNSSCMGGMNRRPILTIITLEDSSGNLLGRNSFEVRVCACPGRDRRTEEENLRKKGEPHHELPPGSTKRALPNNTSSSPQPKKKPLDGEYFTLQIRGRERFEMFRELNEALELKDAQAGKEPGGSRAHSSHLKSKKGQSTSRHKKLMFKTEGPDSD
# Nuclear factor erythroid 2-related factor 2 (Homo sapiens), sequence (Q16236 whole entry, looked up): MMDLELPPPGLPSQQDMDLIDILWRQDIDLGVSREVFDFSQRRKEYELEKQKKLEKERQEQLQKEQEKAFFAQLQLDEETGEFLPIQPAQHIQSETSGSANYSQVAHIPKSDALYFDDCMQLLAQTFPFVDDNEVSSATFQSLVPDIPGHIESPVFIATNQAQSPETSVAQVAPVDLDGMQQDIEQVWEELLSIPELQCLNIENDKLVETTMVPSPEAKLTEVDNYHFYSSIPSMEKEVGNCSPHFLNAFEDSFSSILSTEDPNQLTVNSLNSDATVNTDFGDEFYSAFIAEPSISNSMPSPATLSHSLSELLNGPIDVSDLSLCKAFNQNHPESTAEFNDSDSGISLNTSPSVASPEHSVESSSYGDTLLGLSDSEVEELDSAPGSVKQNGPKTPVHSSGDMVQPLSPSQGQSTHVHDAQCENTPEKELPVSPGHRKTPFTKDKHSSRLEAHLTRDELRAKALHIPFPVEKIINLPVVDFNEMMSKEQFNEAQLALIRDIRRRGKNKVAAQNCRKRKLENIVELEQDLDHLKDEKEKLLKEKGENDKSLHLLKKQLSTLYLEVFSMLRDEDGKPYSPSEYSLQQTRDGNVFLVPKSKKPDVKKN
smiles,measurement,setting,value
CCC(C)(CC)c1cc(NC(=O)c2c(OC)cccc2OC)on1,outcome,[1],inactive
same,outcome,[2],inactive
same,AC50,[3],14.9 µM (active)
same,outcome,[4],inactive
same,outcome,[5],inactive
same,outcome,[6],inactive
same,outcome,[7],inactive
same,outcome,[8],inactive
same,AC50,[9],50 µM (active)
same,outcome,[10],inactive
same,outcome,[11],inactive
same,AC50,[12],41.2 µM (active)
same,AC50,[13],2.8 µM (active)
same,outcome,[14],inactive
same,outcome,[15],inactive
same,outcome,[16],inactive
CCNc1nc(NC(C)C)nc(SC)n1,outcome,[1],inactive
same,outcome,[2],inactive
same,outcome,[3],inactive
same,outcome,[4],inactive
same,outcome,[5],inactive
same,outcome,[6],inactive
same,outcome,[7],inactive
same,outcome,[8],inactive
same,outcome,[9],inactive
same,outcome,[10],inactive
same,outcome,[11],inactive
same,outcome,[12],inactive
same,outcome,[14],inactive
same,outcome,[15],inactive
same,outcome,[16],inactive
CN(C)CCO,outcome,[1],inactive
same,outcome,[2],inactive
same,outcome,[3],inactive
same,outcome,[5],inactive
same,outcome,[6],inactive
same,outcome,[7],inactive
same,outcome,[8],inactive
same,outcome,[9],inactive
same,outcome,[10],inactive
same,outcome,[11],inactive
same,outcome,[12],inactive
same,outcome,[17],inactive
same,outcome,[13],inactive
same,outcome,[14],inactive
same,outcome,[15],inactive
same,outcome,[16],inactive
same,outcome,[18],inactive
same,outcome,[19],inactive
same,outcome,[20],inactive
CCSC(=O)N(CC)C1CCCCC1,outcome,[1],inactive
same,outcome,[2],inactive
same,outcome,[3],inactive
same,outcome,[4],inactive
same,outcome,[5],inactive
same,outcome,[6],inactive
same,outcome,[7],inactive
same,outcome,[8],inactive
same,outcome,[10],inactive
same,outcome,[11],inactive
same,outcome,[12],inactive
same,outcome,[13],inactive
same,outcome,[14],inactive
same,outcome,[15],inactive
same,outcome,[16],inactive
O=C(N[C@H]1CN2CCC1CC2)c1cc2ccoc2cn1,outcome,[1],inactive
same,outcome,[2],inactive
same,outcome,[3],inactive
same,outcome,[4],inactive
same,outcome,[5],inactive
same,outcome,[6],inactive
same,outcome,[7],inactive
same,outcome,[8],inactive
same,outcome,[9],inactive
same,outcome,[10],inactive
same,outcome,[11],inactive
same,outcome,[12],inactive
same,outcome,[17],inactive
same,outcome,[13],inactive
same,outcome,[14],inactive
same,outcome,[15],inactive
same,outcome,[16],inactive
same,outcome,[19],inactive
same,outcome,[20],inactive
C=CC(=O)NCNC(=O)C=C,outcome,[1],inactive
same,outcome,[2],inactive
same,outcome,[3],inactive
same,outcome,[5],inactive
same,outcome,[6],inactive
same,outcome,[7],inactive
same,outcome,[8],inactive
same,outcome,[9],inactive
same,outcome,[10],inactive
same,outcome,[11],inactive
same,outcome,[12],inactive
same,outcome,[17],inactive
same,outcome,[13],inactive
same,outcome,[14],inactive
same,outcome,[15],inactive
same,outcome,[16],inactive
same,outcome,[18],inactive
same,outcome,[19],inactive
Cc1ccc(O)c(C)c1,outcome,[1],inactive
same,outcome,[2],inactive
same,outcome,[3],inactive
same,outcome,[4],inactive
same,outcome,[5],inactive
same,outcome,[6],inactive
same,outcome,[7],inactive
same,outcome,[8],inactive
same,outcome,[9],inactive
same,outcome,[10],inactive
same,outcome,[11],inactive
same,outcome,[12],inactive
same,outcome,[17],inactive
same,outcome,[13],inactive
same,outcome,[14],inactive
same,outcome,[15],inactive
same,outcome,[16],inactive
same,outcome,[19],inactive
same,outcome,[20],inactive
